HttQ103 aggreg: mutant huntingtin aggregation inhibition; PC12 HttQ103-GFP aggregates, Acumen cytometry, 40 h; Potency, µM (titrated, usually from 46.1 µM), usual class: inhibitors; 220,000 tested, 1.1% active; AID 1688; further: nearly all actives have a fitted effect of over 60% in size
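Steps: seed 1500 PC12 HTTQ103-GFP cells/well; add tebufenozide, 100 nM final; add compound titration; add ATPLite reagent; quantify GFP aggregates by laser scanning cytometry.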
HPGD inh: inhibitors of human 15-hydroxyprostaglandin dehydrogenase (HPGD) | purified HPGD, NADH fluorescence kinetic, PGE2 substrate | AID 894 | Potency, µM, hits mostly inhibitors | P15428 | 150,000 tested, 4.3% active; active means well fitted inhibition curve with a large enough effect, not every such curve was filed as active; inconclusive means small, poorly fitted or top-dose-only effect, or another doubt; inactive means no such curve, though single readings can be large or run the other way
Target sequence (P15428 whole entry, looked up): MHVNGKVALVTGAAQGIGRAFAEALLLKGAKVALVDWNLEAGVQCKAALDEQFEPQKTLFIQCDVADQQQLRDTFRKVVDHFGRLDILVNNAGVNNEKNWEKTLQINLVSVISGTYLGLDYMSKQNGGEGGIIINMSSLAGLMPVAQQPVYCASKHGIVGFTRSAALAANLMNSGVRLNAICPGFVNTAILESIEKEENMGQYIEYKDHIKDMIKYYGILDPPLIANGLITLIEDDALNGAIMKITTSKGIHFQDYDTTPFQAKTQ
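NADH formation kinetics: reaction with 30 uM PGE2 and 1 mM NAD+ (final), 20 nM enzyme, Tris-HCl pH 8 with Tween 20, after 15 min compound preincubation at room temperature. Fluorescence change, last versus first of five reads.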
ALDH1A1 block: blocks purified human ALDH1A1 activity; Purified ALDH1A1, NADH fluorescence, propionaldehyde substrate; 220,000 tested, 7.3% active; AID 1030; Potency, µM (series often up to 75.3 µM), usual class: inhibitors; active means well fitted inhibition curve with a large enough effect, not every such curve was filed as active; inconclusive means small, poorly fitted or top-dose-only effect, or another doubt; inactive means no such curve, though single readings can be large or run the other way
IMPase Li cell: membrane-permeable IMPase blocker, potentiated with lithium. AID 1457. CHO-M1 cells, IP1 TR-FRET (IP-One), carbachol + lithium. Potency, µM (titrated, usually from 59.4 µM), most hits filed as inhibitors. 210,000 tested, 0.35% active;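 further: IP1 builds up when IMPase is blocked and the TR-FRET signal falls; nearly all actives have a fitted effect of over 50% in size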
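Concentration–response in CHO-M1 cells, lithium-potentiated; 30 min at 37C. IP1 detected by competitive TR-FRET after 10 min lysis at RT. Hill-fitted AC50.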
IMPase cell inh: cell-permeable inhibitors of inositol monophosphatase (IMPase); CHO-M1 cells, IP1 accumulation, HTRF TR-FRET ratio; inhibition (IP1 accumulation), % at 46.1 µM; 120,000 tested, under 10 active; AID 901; active means well fitted curve in the direction sought with a large enough effect in the signal ratio, not every such curve was filed as active; inconclusive means small, poorly fitted or top-dose-only effect, or a change in a side signal; inactive means no such curve, though single readings can be large or run the other way; the % refers to the signal ratio;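 further: cells stimulated with carbachol in lithium chloride buffer; higher means more IMPase inhibition seen as more IP1 and lower FRET ratio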
Target sequence (P97697 whole entry, looked up): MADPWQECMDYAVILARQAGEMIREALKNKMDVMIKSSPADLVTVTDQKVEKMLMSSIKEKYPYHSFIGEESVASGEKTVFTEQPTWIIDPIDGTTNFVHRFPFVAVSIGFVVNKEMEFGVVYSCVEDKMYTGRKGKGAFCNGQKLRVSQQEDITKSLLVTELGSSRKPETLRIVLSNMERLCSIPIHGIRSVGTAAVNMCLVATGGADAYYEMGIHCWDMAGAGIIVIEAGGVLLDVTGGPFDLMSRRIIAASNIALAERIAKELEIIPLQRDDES
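Carbachol-driven Gq signalling in CHO-M1 cells (2000/well) generates IP1. Compounds that block IMPase raise IP1 and so reduce the FRET signal from Eu-anti-IP1 and d2-IP1 after a 10 min room-temperature lysis.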
HTT ATP protect: cytoprotection in Huntington HTT-Q103 PC12 cell model; PC12 HTT-Q103 induced, cytoprotection, ATP luminescence, 40 h; 230,000 tested, 0.14% active; Potency, µM (titrated, usually from 56.4 µM), actives largely listed as activators; further: nearly all actives have a fitted effect of over 45% in size
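Compounds added alongside 100 nM tebufenozide, which induces toxic Q103 huntingtin exon 1-GFP in stable PC12 cells; surviving cells quantified by luminescent ATP measurement. Medium: phenol red-free DMEM, 5% equine and 5% calf serum.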
Of the large screens only hits and unclear results are named; the others gave an inactive call; ! = not confirmed by another sample. A selection: hits, their analogues and other compounds. The true share with any hit is near 9.4%. Unless noted, the call rests on the fitted dose curve; in most records, active means well fitted curve in the direction sought with a large enough effect; inconclusive means small, poorly fitted or top-dose-only effect, or another doubt; inactive means no such curve, though single readings can be large; an effect the other way counts as inactive or inconclusive.

N#CC1=C(SCC(N)=O)NC(=O)CC1c1ccccc1Cl (stereo not drawn)	ALDH1A1 block 20µM
CCOC(=O)c1c(C)c(C(=O)Nc2ccccc2)c(C)n1CC	none
CCCCCn1c(=N)c(S(=O)(=O)c2ccccc2)cc2c(=O)n3cccc(C)c3nc21	none (no result: HttQ103 aggreg, HPGD inh, ALDH1A1 block, IMPase Li cell, HTT ATP protect)
Cc1ccc2[nH]c3c(c2c1)CN(C(=O)CN1c2ccc(F)cc2CCC1C)CC3 (stereo not drawn)	HPGD inh inconclusive, ALDH1A1 block inconclusive
O=c1[nH]c(-c2ccccn2)nc2sc(-c3ccccc3)cc12	HttQ103 aggreg inconclusive, ALDH1A1 block inconclusive (no result: HPGD inh, IMPase cell inh)
O=C(c1csnn1)N1CCC[C@@]2(CCN(Cc3cc(C(F)(F)F)cc(C(F)(F)F)c3)C2)C1	ALDH1A1 block inconclusive (no result: HttQ103 aggreg, IMPase cell inh)
CCc1cc2c(=O)c(-c3cnn(-c4ccccc4)c3)c(C)oc2cc1OCC(=O)Nc1ccc(F)c(F)c1	HttQ103 aggreg inconclusive (no result: IMPase cell inh, HTT ATP protect)
NNC(=S)Nc1ccccc1Cl	ALDH1A1 block 28.2µM (no result: HPGD inh, IMPase cell inh)
O=C(COc1ccc2oc3c(c2c1)CCCC3)Nc1ccc(Cl)cc1	none (no result: HttQ103 aggreg, HPGD inh, ALDH1A1 block, IMPase Li cell, HTT ATP protect)
CC1(C)Cn2c(nnc2-c2ccccc2)S1	HPGD inh 16µM
CCN(CCCNC(=O)c1c(C)cc(=O)oc1C)c1ccccc1	ALDH1A1 block 7.9µM
O=C(O)CCn1c(-c2ccccc2)cc2ccccc21	ALDH1A1 block inconclusive (no result: HPGD inh, IMPase cell inh)
CC1CN(C)C(c2ccccc2)C(C)C12NC(=O)NC2=O (stereo not drawn)	ALDH1A1 block 7.1µM
CC/C=C\C/C=C\C/C=C\CCCCCCCCCCCC(=O)O	ALDH1A1 block 22.4µM! (no result: HttQ103 aggreg, IMPase cell inh)
COC(=O)CSC1=C(C#N)C(c2ccccc2F)CC(=O)N1 (stereo not drawn)	none (no result: HPGD inh, ALDH1A1 block, IMPase Li cell, IMPase cell inh)
CCc1cc2c(=O)c(-c3ccc(F)cc3)c(C)oc2cc1OCC(=O)O	ALDH1A1 block 35.5µM (no result: HPGD inh, IMPase cell inh)
COc1ccc(-n2c(=O)c(-c3ccc(F)c(F)c3)nc3cncnc32)cc1	none (no result: HttQ103 aggreg, HPGD inh, IMPase cell inh)
COc1ccc(C(=O)N(c2ccc(OC)cc2)S(=O)(=O)c2ccc3c(c2)n(C)c(=O)n3C)cc1	none (no result: HttQ103 aggreg, HPGD inh, ALDH1A1 block, IMPase Li cell, HTT ATP protect)
O=C(NC1CCCCC1)/C(=C/c1ccc(Cl)cc1)NC(=O)c1ccccc1	none (no result: HttQ103 aggreg, HPGD inh, ALDH1A1 block, IMPase Li cell, HTT ATP protect)
COc1ccc(OCC#CCN2CC(C)OC(C)C2)cc1 (stereo not drawn)	ALDH1A1 block 6.3µM (no result: HPGD inh, IMPase cell inh, HTT ATP protect)
N#C/C(=C\c1ccc(N2CCOCC2)cc1)c1ccccc1	ALDH1A1 block inconclusive (no result: IMPase cell inh, HTT ATP protect)
CCCc1nnc(N2C(=O)c3oc4ccc(F)cc4c(=O)c3C2c2ccc(C(=O)OC)cc2)s1 (stereo not drawn)	none (no result: HttQ103 aggreg, HPGD inh, ALDH1A1 block, IMPase Li cell, HTT ATP protect)
CC(C)CNC(=O)CC(=O)N/N=C/c1ccc(Br)cc1	HttQ103 aggreg inconclusive, HPGD inh 15.8µM, ALDH1A1 block 0.891µM
COc1cc(N=c2ssnc2Cl)c(OC)cc1Cl	HPGD inh 3.5µM, ALDH1A1 block 1.6µM
CCC(=O)NC(=S)NNC(=O)c1ccccc1[N+](=O)[O-]	ALDH1A1 block 10µM (no result: HPGD inh, IMPase cell inh)
COc1ccc(Cn2nnnc2C(c2ccncc2)N2CCOCC2)cc1 (stereo not drawn)	ALDH1A1 block 28µM
COc1cc(NS(=O)(=O)c2ccc(NC(=O)COc3ccc(Cl)cc3Cl)cc2)nc(OC)n1	none (no result: HttQ103 aggreg, HPGD inh, ALDH1A1 block, IMPase Li cell, HTT ATP protect)
Cc1ccc(S(=O)(=O)c2cnc(-c3ccccc3)nc2N2CCN(C)CC2)cc1	ALDH1A1 block 2.24µM (no result: HPGD inh, IMPase cell inh)
Cc1cc(C(=O)NCc2ccccc2F)cs1	HPGD inh 16µM
O=C(/C=C\c1ccc(O)c(O)c1)OCCc1ccccc1	none (no result: HttQ103 aggreg, HPGD inh, ALDH1A1 block, IMPase Li cell)
CCCS(=O)(=O)c1nc(S(=O)(=O)c2ccc(C)cc2)c(N2CCCC2)s1	ALDH1A1 block 7.9µM
CCOc1nc(S(=O)(=O)c2ccc(C)cc2)c(Cl)s1	none
O=C(NNC(=S)Nc1ccccc1)c1cccs1	none (no result: IMPase cell inh, HTT ATP protect)
O=C(c1ccco1)N1CCN(C(c2ccc(Cl)cc2)c2nnnn2CC2CCCO2)CC1 (stereo not drawn)	ALDH1A1 block inconclusive
CC(C)N(Cc1nccn1C)C(=O)CC1C(=O)NCCN1Cc1ccccc1C(F)(F)F (stereo not drawn)	ALDH1A1 block 40µM (no result: HPGD inh, IMPase cell inh)

Screening data from PubChem BioAssay.
